Test results taken from PubChem BioAssay (NCATS).
Results filed as inconclusive are left out. Active and inactive are the calls of the source. Calls come from the whole dose curve; as a rule, active = well fitted cell-killing curve with a large enough effect; inconclusive = small, poorly fitted or top-dose-only effect; inactive = no such curve, though single readings can be large or run the other way.
% is set by controls: 0 for no effect and ±100 for the full control effect.

Assay: qHTS of pediatric cancer cell lines to identify multiple opportunities for drug repurposing: Primary screen for SK-N-SH cells (AID 1347098); note: nearly all actives have a fitted effect of over 65% in size
Details: SK-N-SH viability, CellTiter-Glo luminescence, 48 h; series mostly up to 57 µM; activity change, negative = cytotoxic: at the top concentration
Text: Drug repurposing or repositioning has been offered as a strategy for drug development in oncology programs. This approach has special potential for childhood cancers and other rare or orphan diseases, where the expected return on new drug development has been a disincentive to pharmaceuticals.
In this project we exploit the poly-pharmacology of drugs to discover new indications via phenotypic screening of a panel of 19 well-characterized cell lines derived from solid tumors seen in children and adolescents. The goal is to identify approved drugs with previously unrecognized anticancer properties that has the potential to reveal new mechanisms and biological processes involved in carcinogenesis or drug resistance. We employed a titration-based paradigm (quantitative high-throughput screening or qHTS), where all compounds were tested at multiple concentrations for their effect on cell viability. Concentration-response curves (CRCs) were derived directly from the primary screen, and both potency and efficacy values were used to identify compounds with robust bioactivity profiles. We screened the NIH Chemical Genomics Center (NCGC) Pharmaceutical Collection (NPC) and Mechanism Interrogation Plate (MIPE) small molecule collections of approved and investigational compounds against these cell lines; and measured metabolically active cells after 48 hours of compound treatment as a proxy for cell viability.
Assay Submitter: Nathalia J. Martinez, National Center for Advancing Translational Sciences, National Institutes of Health, Rockville, MD, USA; email: natalia.martinez@nih.gov
[1] Shen, M et al. Quantitative high-throughput phenotypic screening of pediatric cancer cell lines identifies multiple opportunities for drug repurposing. Oncotarget 2017 Dec 19;9(4):4758-4772. PMID 29435139.
The cells were obtained from University of North Carolina (UNC), Pediatric Preclinical Testing Program (PPT), and Coriell Institute (CI).
qHTS cell viability assay:
Cells were assayed in growth media at a density of 500-1,000 cells/well. Five microliters of cells were dispensed into 1,536-well, white, solid-bottom, TC-treated plates (Greiner Bio One) using a multidrop dispenser and incubated at 37 degrees C, 5% CO2, under a humidified atmosphere for 5 hours. Twenty-three nanoliters of compounds and controls (neutral control DMSO or positive control bortezomib at final concentration of 2.3 µM) were subsequently transferred by Kalypsys pintool. For primary screens, the MIPE collection was tested at 11-point dilutions (final concentrations range from 0.78 nM to 46 µM) and the NPC collection at 8-point dilutions (final concentrations range from 0.59 nM to 46 µM). Compounds tested in follow-up screens were assayed at 11-point dilutions. Cells were incubated for 48 hours, followed by addition of 3 µL of CellTiter-Glo (Promega). After a 15 min incubation at room temperature, samples were analyzed for luminescence intensity using a ViewLux High-throughput CCD imager equipped with clear filters.
In the case of `O=C(O)c1cc(=O)c2ccccc2o1`, the “activity change, negative = cytotoxic” value is reported as -0.834% (inactive).
For `CCOC(=O)OC(C)OC(=O)[C@@H]1N2C(=O)[C@@H](NC(=O)[C@H](N)c3ccccc3)[C@H]2SC1(C)C` (stereo not given in full), the “activity change, negative = cytotoxic” value was -3.86% (inactive).
For `NS(=O)(=O)c1cc(-c2nn[nH]n2)c(NCc2cccs2)cc1Cl`, the “activity change, negative = cytotoxic” value was -6.69% (inactive).
With `Cn1c([N+](=O)[O-])cnc1COC(N)=O` the “activity change, negative = cytotoxic” value was -2.4% (inactive).
With `CCCC(O)C(CC)CO` (stereo not given) the “activity change, negative = cytotoxic” value was -4.13% (inactive).
With `O=C(O)c1ccc[n+]([O-])c1` the “activity change, negative = cytotoxic” value was 5.97% (inactive).
For `CC(C)(C)C(=O)OCOC(=O)[C@@H]1N2C(=O)[C@@H](NC(=O)[C@H](N)c3ccccc3)[C@H]2SC1(C)C`, the “activity change, negative = cytotoxic” value was -4.73% (inactive).
With `CN1C(=O)CC(c2ccccc2)C1=O` (stereo not given) the “activity change, negative = cytotoxic” value was -16.3% (inactive).
With `NC(=O)CC[C@@H](N)C(=O)O` the “activity change, negative = cytotoxic” value was -7.34% (inactive).
With `O[C@@H]1CO[C@H]2[C@@H]1OC[C@@H]2O` the “activity change, negative = cytotoxic” value was 1.59% (inactive).
In the case of `CN1C[C@@H]2C[C@H]1CN2c1cc2c(cc1F)c(=O)c(C(=O)O)cn2C1CC1`, the “activity change, negative = cytotoxic” value is reported as 3.77% [at 20 µM] (inactive).
In the case of `O=c1[nH]cnc2nc[nH]c12`, the “activity change, negative = cytotoxic” value is reported as -13.9% (inactive).
For `CNCc1ccccc1`, the “activity change, negative = cytotoxic” value was -7.6% (inactive).
For `C[N+]1(C)CCCC(OC(=O)C(O)(c2ccccc2)c2ccccc2)C1` (stereo not given), the “activity change, negative = cytotoxic” value was -2.38% (inactive).
In the case of `CCN(CC)CCc1nc(-c2ccccc2)no1`, the “activity change, negative = cytotoxic” value is reported as -19.2% (inactive).
In the case of `OC[C@@H](O)[C@@H](O)[C@H](O)[C@H](O)CO`, the “activity change, negative = cytotoxic” value is reported as -11.7% (inactive).
With `NC(=O)c1ccc([N+](=O)[O-])cc1Cl` the “activity change, negative = cytotoxic” value was 5.88% (inactive).
With `CC[C@]12CCCN3CCc4c(n(c5ccccc45)[C@@](O)(C(=O)OC)C1)[C@@H]32` the “activity change, negative = cytotoxic” value was -3.4% (inactive).
With `Cc1c(Cn2ccnc2)c2ccccc2n1CCC(=O)O` the “activity change, negative = cytotoxic” value was -8.4% (inactive).
In the case of `Cc1cc(=O)[nH]c(=S)[nH]1`, the “activity change, negative = cytotoxic” value is reported as -6.66% (inactive).
For `Cc1onc(-c2ccccc2)c1-c1ccc(S(N)(=O)=O)cc1`, the “activity change, negative = cytotoxic” value was -4.38% (inactive).
For `CC1(C)[C@@H](OC(=O)CCC(=O)O)CC[C@]2(C)[C@H]3C(=O)C=C4[C@@H]5C[C@@](C)(C(=O)O)CC[C@]5(C)CC[C@@]4(C)[C@]3(C)CC[C@@H]12`, the “activity change, negative = cytotoxic” value was 3.32% (inactive).
For `CCN1CC(CCN2CCOCC2)C(c2ccccc2)(c2ccccc2)C1=O` (stereo not given), the “activity change, negative = cytotoxic” value was -23.2% (inactive).
For `Cc1cc(C)nc(NS(=O)(=O)c2ccc(N)cc2)n1`, the “activity change, negative = cytotoxic” value was 11.2% (inactive).
With `CO[C@@]1(NC(=O)C(C(=O)O)c2ccc(O)cc2)C(=O)N2C(C(=O)O)=C(CSc3nnnn3C)CO[C@@H]21` (stereo not given in full) the “activity change, negative = cytotoxic” value was -9.78% (inactive).
In the case of `C=CCNC(N)=S`, the “activity change, negative = cytotoxic” value is reported as 1.27% (inactive).
In the case of `Cc1c(C)c2c(c(C)c1OC(=O)c1cccnc1)CC[C@@](C)(CCC[C@H](C)CCC[C@H](C)CCCC(C)C)O2`, the “activity change, negative = cytotoxic” value is reported as 1.77% (inactive).
With `C[C@@H](c1ncncc1F)C(O)(Cn1cncn1)c1ccc(F)cc1F` (stereo not given in full) the “activity change, negative = cytotoxic” value was 3.4% (inactive).
With `CN1CCCN=C1COC(=O)C(O)(c1ccccc1)C1CCCCC1` (stereo not given) the “activity change, negative = cytotoxic” value was -6.36% (inactive).
With `C[C@@H]1CCC[C@H](C)N1` the “activity change, negative = cytotoxic” value was 12.7% (inactive).
In the case of `CC(=O)[C@@]1(O)CC[C@H]2[C@@H]3C[C@H](C)C4=CC(=O)C=C[C@]4(C)[C@@]3(F)[C@@H](O)C[C@@]21C`, the “activity change, negative = cytotoxic” value is reported as -9.32% (inactive).
With `Cc1ccsc1/C=C/C1=NCCCN1C` the “activity change, negative = cytotoxic” value was 16.4% (inactive).
For `CCN(CC)CC1CCCCN1CC(=O)N1c2ccccc2C(=O)Nc2cccnc21` (stereo not given), the “activity change, negative = cytotoxic” value was -5.84% (inactive).
With `CN1CCN(C(=O)C2CCCCC2)CC1` the “activity change, negative = cytotoxic” value was 2.4% (inactive).
In the case of `Cc1c(N(C)C)c(=O)n(-c2ccccc2)n1C`, the “activity change, negative = cytotoxic” value is reported as -14.1% (inactive).
With `CCOC(=O)[C@H](CCc1ccccc1)N[C@@H](C)C(=O)N1CCC[C@H]1C(=O)O` the “activity change, negative = cytotoxic” value was -2.95% (inactive).
For `NS(=O)(=O)c1cc(C2(O)NC(=O)c3ccccc32)ccc1Cl` (stereo not given), the “activity change, negative = cytotoxic” value was -28.5% (inactive).
With `CC1(c2ccccc2)OC(C(=O)O)=CC1=O` (stereo not given) the “activity change, negative = cytotoxic” value was -10.1% (inactive).
In the case of `CN/C(=C\[N+](=O)[O-])NCCSCc1csc(CN(C)C)n1`, the “activity change, negative = cytotoxic” value is reported as -9.94% (inactive).
For `Cc1[nH]c(C)c(Cl)c(=O)c1Cl`, the “activity change, negative = cytotoxic” value was -3.73% [at 20 µM] (inactive).
